Shown are actives, neighbours in structure and some others; about 19% of the full set was active somewhere.
HT1080 IDH1KD tx = qHTS for induction of synthetic lethality in tumor cells producing 2HG: qHTS for the HT-1080-IDH1KD cell line; HT-1080 IDH1 knockdown viability, ATP luminescence, 48 h; Potency, µM (titrated, usually from 46.1 µM), for the others: top-dose activity, negative = toxicity, usual class: cytotoxic; actives 2% (n = 360,000); AID 686971, 2013;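 further: potency means the concentration at half of the fitted maximal effect; 0% = DMSO wells and -100% = cell-free medium wells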
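Cytotoxicity counter-line: IDH1KD HT-1080, 48 h, CellTiter-Glo. Curves classed by r2, magnitude and activity.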
DT40 TDP1 CPT = qHTS for Inhibitors of human tyrosyl-DNA phosphodiesterase 1 (TDP1): qHTS in cells in presence of CPT | chicken DT40 Tdp1-/-;hTDP1 cells + 20 nM CPT, ATP luminescence, 48 h | Potency, µM (highest dose often 46.2 µM), for the others: top-dose activity change, negative = growth inhibition, hits mostly inhibitors | actives 12% (n = 420,000); further: potency means the concentration at half of the fitted maximal effect; nearly all actives have a fitted effect of over 55% in size
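Chicken DT40 Tdp1-/- cells complemented with human TDP1, 400 cells/well, exposed to compounds plus 20 nM camptothecin for at least 48 h at 37 C; viability read as ATP content by CellTiter-Glo luminescence.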
IL-1B inflam inh = qHTS for Inhibitors of Inflammasome Signaling: IL-1-beta AlphaLISA Primary Screen; THP-1 LPS/ATP IL-1B secretion, AlphaLISA, 16 h; active compounds read low; activity change, % at 57.5 µM; actives 4.7% (n = 360,000); AID 743279, 2014; in the data active means activity change below about -50%; inconclusive means mostly about -30% to -49%
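THP-1 cells pretreated 1 hr with compounds (up to 57.5 uM final), then stimulated with LPS (250 ng/mL final) plus ATP (1.25 mM final); secreted IL-1B measured by AlphaLISA after 16 hr, decreased signal indicating inhibition.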
HT1080-NT tox = qHTS for induction of synthetic lethality in tumor cells producing 2HG: qHTS for the HT-1080-NT fibrosarcoma cell line | HT-1080-NT fibrosarcoma viability, CellTiter-Glo ATP luminescence, 48 h | Potency, µM (top dose mostly 46.1 µM), without a hit: at the highest dose activity, negative = less viability, most hits filed as cytotoxic | actives 1.6% (n = 360,000);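 further: NT is the 2HG producing partner of a matched IDH1 knockdown line; potency means the concentration at half of the fitted maximal effect; 0% = DMSO-treated cells and -100% = media-only wells without cells; nearly all actives have a fitted effect of over 55% in size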
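750 cells/well, RPMI + 5% FBS; 2 h settle, compound pin-transfer, 48 h at 37 degrees C. CellTiter-Glo 10 min RT, luminescence. Normalized to DMSO and media-only wells.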
DT40 TDP1 no CPT = qHTS for Inhibitors of human tyrosyl-DNA phosphodiesterase 1 (TDP1): qHTS in cells in absence of CPT; AID 686978, 2013; Potency, µM (titrated, usually from 46.2 µM), without a hit: top-dose activity change, negative = growth inhibition, actives largely listed as inhibitors; actives 15% (n = 420,000); DT40 Tdp1-/- hTDP1 cells, no CPT, ATP luminescence, 48 h; further: potency means the concentration at half of the fitted maximal effect; nearly all actives have a fitted effect of over 55% in size
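Growth of hTDP1-complemented DT40 Tdp1-knockout cells is measured by ATP luminescence after at least 48 hr compound exposure at 37 °C, with DMSO substituting for the 20 nM CPT used in the parallel screen.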
ELG1 DNA repair = qHTS screen for small molecules that inhibit ELG1-dependent DNA repair in human embryonic kidney (HEK293T) cells expressing luciferase-tagged ELG1. HEK293T ELG1-luciferase reporter, luminescence, 16 h; DNA damage induced by 5-fluorouridine. Potency, µM (top dose mostly 46.1 µM), for inactives: top-dose activity change, negative = inhibition, most hits filed as inhibitors. actives 2.3% (n = 330,000). AID 504467, 2011; further: potency means the concentration at half of the fitted maximal effect; nearly all actives have a fitted effect of over 55% in size
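5-Fluorouridine DNA damage + compound/DMSO, 2,000 cells/well, 16 h, 37 °C/5% CO2. ONE-Glo, 30 min RT, luminescence. Readout = decrease in reporter signal.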
Starred values were filed as active, the others as inactive; ? = inconclusive; nt = no result shown; [ ] = another dose, or the depositor's remark. Unless noted, the call rests on the fitted dose curve; in most records, active means well fitted curve in the direction sought with a large enough effect; inconclusive means small, poorly fitted or top-dose-only effect, or another doubt; inactive means no such curve, though single readings can be large; an effect the other way counts as inactive or inconclusive. Unless noted, on the % scale 0 is the no-effect control and ±100 the full control effect.

SMILES	HT1080 IDH1KD tx	DT40 TDP1 CPT	IL-1B inflam inh	HT1080-NT tox	DT40 TDP1 no CPT	ELG1 DNA repair
O=C(Nc1cccc(C(F)(F)F)c1)c1noc2c1CCc1ccccc1-2	nt	10.3µM*	nt	nt	?	nt
COCC(=O)Nc1cc(C(=O)N2CCCCC2c2nccs2)c2c(c1)nc(-c1ccncc1)n2C (stereo unspecified)	nt	-4.9%	nt	nt	-5.9%	nt
CSc1ncc(Cl)c(C(=O)Nc2cccc(Cl)c2)n1	8.0%	-16.5%	29.9	-4.0%	?	-4.3%
Cc1ccc(S(=O)(=O)c2nnn3c2nc(N2CCN(c4ccccc4F)CC2)c2ccccc23)cc1C	nt	-4.3%	nt	nt	1.4%	nt
Cc1cc2oc(C(=O)N3CCN(Cc4ccccc4)CC3)c(C)c2cc1C	-6.0%	25.9µM*	-15.4	1.9%	?	nt
CC1=C(C(=O)OCc2ccccc2)C(c2ccsc2)C(C#N)=C(N)O1 (stereo unspecified)	-1.4%	?	19.0	-3.6%	?	?
Cc1cccc(N2CCN(C(=O)CN3C(=O)COc4ccc(S(=O)(=O)N5CCCCCC5)cc43)CC2)c1C	nt	?	nt	nt	16.4µM*	nt
N#Cc1cc2c(=O)n3ccccc3nc2n(Cc2cccnc2)c1=O	10.8%	-0.6%	8.3	19.9%	-6.7%	nt
C#CCN(C[C@@H]1[C@@H](OC(=O)NCc2ccccc2)[C@@H](OC(=O)NCc2ccccc2)CN(C(=O)OC(C)C)N1C(=O)OC(C)C)S(=O)(=O)c1ccc(C)cc1	-6.3%	20.6µM*	-57.6*	-0.7%	11.6µM*	nt
COc1ccccc1NC(=O)Cn1c(=O)n(CCc2ccccc2)c(=O)c2c3c(sc21)CN(C(C)=O)CC3	nt	16.4µM*	nt	nt	16.4µM*	nt
COc1cc(Cl)c(C)cc1NC(=O)CC1SC(N2CCOCC2)=NC1=O (stereo unspecified)	10.7%	-8.9%	-26.2	4.3%	8.9%	-1.1%
O=C(CSc1nc2ccccc2n1CCc1ccccc1)c1ccc(O)c(O)c1	-21.3%	11.6µM*	21.1	-21.1%	16.4µM*	3.9%
Cc1cccc(C(=O)N2CCCC(CCC(=O)N3CCN(c4ccccn4)CC3)C2)c1 (stereo unspecified)	0.0%	?	-10.1	-0.9%	?	?
COc1ccc(C(C(=O)NCc2ccccc2)n2c(=O)c(-c3ccco3)nc3ccccc32)cc1 (stereo unspecified)	20.6µM*	?	-0.4	?	?	nt
Cc1cccc(CNc2ncncc2-c2cccc(NS(C)(=O)=O)c2)c1	nt	-20.9%	nt	nt	-29.4%	nt
COc1cccc(CN2CCC2(C)C(=O)Nc2ccc(C)c(O)c2)c1F (stereo unspecified)	?	11.6µM*	-52.4*	?	11.6µM*	nt
CCO[C@H]1OC(C(=O)N2CCN(Cc3ccccc3)CC2)=C[C@@H](c2coc3ccccc3c2=O)[C@@H]1CCCO	-6.3%	25.9µM*	-15.3	-8.4%	23.1µM*	?
COC(=O)CSCc1nc(-c2ccc(C(=O)OC)cc2)oc1C	nt	-10.0%	nt	nt	0.1%	nt
Cc1cccc(NC(=O)CSc2nc3c(oc4ccccc43)c(=O)n2-c2ccccc2)c1C	nt	?	nt	nt	20.6µM*	nt
CCNc1ncc2nc(-c3ccc(F)cc3)c(=O)n(C)c2n1	nt	?	nt	nt	-24.0%	nt
Cc1c(C(=O)N2CCN(Cc3ccccc3)CC2)oc2c1C(=O)CCC2	-0.2%	-10.7%	-2.3	0.4%	-18.0%	-14.5%
C=CCNc1nc(Cl)nc(Nc2cc(Cl)ccc2OC)n1	-19.3%	?	-1.5	-9.9%	?	-7.7%
CCCCn1c(SCC(=O)N2CCC(C)CC2)nc2ccsc2c1=O	-9.4%	?	7.4	-15.5%	14.6µM*	?

Screens deposited in PubChem by National Center for Advancing Translational Sciences (NCATS).
